Screening data as filed in PubChem.
This is a sample that favours compounds with a hit; in the whole collection about 1.7% have one here.
GLP-1R agonist: qHTS of GLP-1 Receptor Agonists; Potency, µM (series often up to 45.6 µM), without a hit: at the top dose activation, hits mostly activators; 380,000 compounds, 0.007% hits; HEK293 GLP-1R CRE-luciferase, luminescence, 4-6 h; cells express a hypersensitive GLP-1R form; further: % of control where 0% means no effect
PTHR1 ag: qHTS for PTHR1 Agonists: Primary Screen; HEK293 GP2 PTHR1 cells, GloSensor cAMP luminescence, 1 h; 410,000 compounds, 0.075% hits; Potency, µM (top dose mostly 115 µM), inactives show top-dose activation, most hits filed as activators; further: nearly all actives have a fitted effect of over 55% in size
Target sequence (Q03431 whole entry, looked up): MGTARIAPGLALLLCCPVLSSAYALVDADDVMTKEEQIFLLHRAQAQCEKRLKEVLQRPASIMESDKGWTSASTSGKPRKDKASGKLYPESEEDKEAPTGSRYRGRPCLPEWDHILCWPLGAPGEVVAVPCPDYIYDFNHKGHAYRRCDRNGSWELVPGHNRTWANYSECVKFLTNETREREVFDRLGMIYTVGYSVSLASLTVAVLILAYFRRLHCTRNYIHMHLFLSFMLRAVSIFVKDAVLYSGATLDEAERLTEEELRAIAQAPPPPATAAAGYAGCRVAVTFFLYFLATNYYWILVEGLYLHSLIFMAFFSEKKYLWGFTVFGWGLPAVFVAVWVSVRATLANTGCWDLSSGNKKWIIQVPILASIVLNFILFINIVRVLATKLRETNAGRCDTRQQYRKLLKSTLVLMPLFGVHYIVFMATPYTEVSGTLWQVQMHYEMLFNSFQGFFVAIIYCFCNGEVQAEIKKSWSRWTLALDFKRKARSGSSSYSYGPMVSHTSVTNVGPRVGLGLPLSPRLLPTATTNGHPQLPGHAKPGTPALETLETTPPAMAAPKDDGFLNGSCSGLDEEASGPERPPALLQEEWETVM
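HEK-293-derived GP2 cells expressing PTHR1 and a GloSensor cAMP reporter, 3,000/well, plated overnight, given luciferin plus IBMX (each 0.5 mM as added) for 1 h at 37 °C, then compound for 1 h at 37 °C. Luminescence was read after 15 min at room temperature.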
GLP1R inv ag: qHTS of GLP-1 Receptor Inverse Agonists (Inhibition Mode); AID 624417, 2012; 410,000 compounds, 1.6% hits; HEK293 GLP-1R CRE-luciferase, luminescence, 24 h; GLP-1R form is constitutively active; Potency, µM (top dose mostly 38.3 µM), for the others: at the highest dose activity change, negative = inhibition, hits mostly inhibitors; further: on the % scale 0 is the no-effect control and ±100 the full control effect; nearly all actives have a fitted effect of over 55% in size
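Inverse agonism was detected as reduced cAMP-driven luciferase luminescence after 24 h compound treatment. The cells were HEK293 clones expressing constitutively active human GLP-1R with the reporter. Reporter-only and GPR119 cell lines served as counterscreen controls.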
HEK293 tox: qHTS of GLP-1 Receptor Inverse Agonists: Cytotox Screen; AID 624418, 2012; Potency, µM (highest dose often 38.3 µM), for the others: top-dose activity change, negative = inhibition, usual class: inhibitors; 410,000 compounds, 0.13% hits; HEK293 cAMP-luciferase reporter cells, luminescence, 24 h;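 further: loss of luciferase light is scored as toxicity; on the % scale 0 is the no-effect control and ±100 the full control effect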
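To flag toxic compounds, the library was rerun on cells for 24 hr at 37 deg C and 5% CO2. Viability-linked luminescence was captured 12 min after adding luciferase detection reagent.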
RGS4 inhibitor: Inhibitors of Regulator of G Protein Signaling (RGS) 4: qHTS; Regulator of G-protein signaling 4 (Homo sapiens), P49798; Transcreener GDP fluorescence polarization, RGS4-accelerated GTP hydrolysis; Potency, µM (titrated, usually from 114 µM), without a hit: at the top dose activity change, negative = inhibition, most hits filed as inhibitors; 390,000 compounds, 0.039% hits; further: on the % scale 0 is the no-effect control and ±100 the full control effect; nearly all actives have a fitted effect of over 75% in size
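MLSMR compounds (23 nl, pin-transferred) preincubated 10 min at room temperature with a 500nM (2x) first reagent, then RGS4 at 900nM (2x) plus Transcreener GDP mix added; fluorescence polarization (620/688 nm) read before and after 90 min at 30 °C.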
Starred values were filed as active, the others as inactive; i = inactive; ? = inconclusive; nt = not tested or not shown; [ ] = remark or other dose. The call rests on the fitted dose curve; in most records, active means well fitted curve in the direction sought with a large enough effect; inconclusive means small, poorly fitted or top-dose-only effect, or another doubt; inactive means no such curve, though single readings can be large; an effect the other way counts as inactive or inconclusive. Potency means the concentration at half of the fitted maximal effect.

SMILES | GLP-1R agonist | PTHR1 ag | GLP1R inv ag | HEK293 tox | RGS4 inhibitor
COc1cc(C(=O)NCC(C)(C)CNC(=O)c2cc(OC)c(OC)c(OC)c2)cc(OC)c1OC | 11.1% | -13.1% | 36.0% | 12.9% | 2.5%
COc1ccc(Cl)cc1NC(=O)CCS(=O)(=O)c1cccc2nonc12 | -0.1% | -94.6% | -22.5% | -6.7% | 2.3%
COCCNC(=S)N1CCN(c2nc(-c3ccccc3)cs2)CC1 | -2.7% | -74.9% | -16.5% | -4.0% | -5.6%
COC(=O)c1ccc(Cn2c(O)c(N=NC(N)=S)c3ccccc32)o1 | 9.7% | ? | 10µM* | ? | -13.5%
O=C1c2ccccc2S(=O)(=O)N1Cc1nc2ccccc2s1 | -20.5% | -5.5%[57.5 µM] | 3.98µM* | -6.9% | -30.7%
CN1CCN(S(=O)(=O)c2cccc(C(=O)N(C)Cc3cccs3)c2)CC1 | 2.3% | i | 20.5% | 0.5% | -11.0%
COC(=O)CCc1sc(Nc2ccc(OC)cc2)nc1-c1ccc(OC)cc1 | nt | -20.0% | -21.9% | -0.6% | -16.8%
Cc1cccc(C)c1NC(=S)N(CCN1CCCCCC1)Cc1ccco1 | 0.4% | -17.9% | 10µM* | -17.5% | 5.3%
Cc1nn(-c2c(Cl)cc(Cl)cc2Cl)c(=O)c2ccccc12 | -2.4% | -13.0% | 8.91µM* | 6.7% | -30.7%
CCOC(=O)c1ccc(S(=O)(=O)NNc2ccc(C(F)(F)F)cn2)cc1 | -6.5% | -12.2% | ? | 1.9% | 10.8%
Clc1ccc(Cn2ncc3c(N4CCCC4)ncnc32)cc1 | 14.5% | i | 31.6% | -4.4% | -13.5%
O=[N+]([O-])c1ccc(C=NN2CCCCCC2)cc1 | 3.9% | -48.1% | 11.2µM* | 7.9% | -1.5%
CC1(C(=O)Nc2nccs2)CCN1C(=O)CC(c1ccccc1)c1ccccc1 (stereo not given) | -2.4% | -48.1% | 0.6% | 6.8% | nt
Cc1c(Cl)cccc1NS(=O)(=O)c1ccc2[nH]cc(C(=O)NC3CCCC3)c(=O)c2c1 | nt | i | ? | -21.8% | 1.8%
CC1=NN(C(N)=S)C(=O)C1N=Nc1ccccc1O (stereo not given) | -1.7% | i | -5.6% | 0.9% | -0.3%
O=S(=O)(c1cccs1)N1CCN(CC(O)COc2cc(Cl)ccc2Cl)CC1 (stereo not given) | 0.8% | -8.7%[57.5 µM] | 7.94µM* | -27.8% | -47.6%
Cc1ccc(CSc2nc3c(c(N(C)C)n2)CCCC3)cc1 | 5.2% | -37.6%[57.5 µM] | 11.2µM* | -9.6% | 5.8%
CO[C@@H]1[C@@H]([C@H](C)[C@@H]2O[C@@]3(CC[C@@](C)([C@H]4CC[C@@](C)([C@H]5O[C@H]([C@H]6O[C@](C)(O)[C@H](C)C[C@@H]6C)C[C@H]5O[C@H]5C[C@@H](OC)[C@H](OC)[C@@H](C)O5)O4)O3)C[C@@H](O)[C@@H]2C)O[C@@](O)(CC(=O)O)[C@H](C)[C@H]1OC | -4.4% | nt | nt | nt | nt
CCn1cc(C(=O)NCCCOC(C)C)c(=O)c2cc(S(=O)(=O)N3CCc4ccccc4C3)ccc21 | nt | -18.5% | 1.6% | -2.5% | -6.2%
CCCCCNc1nc2c(-c3ccccc3)nnn2c2ccccc12 | 0.1% | -22.7% | 7.4% | -0.2% | 8.8%
CN(C)CC(CCC(CN(C)C)C(O)(c1ccccc1)c1ccccc1)C(O)(c1ccccc1)c1ccccc1 (stereo not given) | 18.8% | i | 2.82µM* | ? | -1.6%
C=CCOC(=O)C(C#N)c1nc2ccccc2nc1N1CCC(C(=O)OCC)CC1 (stereo not given) | 7.7% | i | 6.31µM* | -3.0% | -3.0%
O=C(NNc1cc(Cl)ccc1Cl)C1CCC1 | 5.2% | i | 3.16µM* | -25.2% | ?
Oc1c(CN2CCc3ccccc3C2)cc(Cl)c2cccnc12 | -2.1% | 22.4µM* | ? | ? | -36.9%
Cc1ccc(C2=NN(C(=O)CCl)C(c3cccs3)C2)o1 (stereo not given) | 10.3% | -29.7% | 3.16µM* | ? | -44.0%
C/C(=N\NC(=S)NC1CCCCC1)c1ccc(O)cc1 | 26.6% | ? | ? | ? | -14.5%
CC(C)(C)c1cc(NC(=O)C2(C)CCN2C(=O)c2ccccc2CCc2ccccc2)no1 (stereo not given) | 0.2% | -47.8% | 8.91µM* | 5.3% | nt
